# This is a sample that favours compounds with a hit; in the whole collection about 1.3% have one here.
# TrxR1 inh = inhibitors of rat thioredoxin reductase 1; AID 588453; recombinant rTrxR1, NADPH fluorescence consumption, selenite substrate; Potency, µM (titrated, usually from 114 µM), for the others: at the highest dose activity change, negative = inhibition, most hits filed as inhibitors; actives 1% (n = 390,000); O89049; also: potency is read from the fitted curve at half-maximal effect; % is scaled to controls: 0 for no effect and ±100 for the full control effect; nearly all actives have a fitted effect of over 65% in size
# Target sequence (O89049 whole entry, looked up): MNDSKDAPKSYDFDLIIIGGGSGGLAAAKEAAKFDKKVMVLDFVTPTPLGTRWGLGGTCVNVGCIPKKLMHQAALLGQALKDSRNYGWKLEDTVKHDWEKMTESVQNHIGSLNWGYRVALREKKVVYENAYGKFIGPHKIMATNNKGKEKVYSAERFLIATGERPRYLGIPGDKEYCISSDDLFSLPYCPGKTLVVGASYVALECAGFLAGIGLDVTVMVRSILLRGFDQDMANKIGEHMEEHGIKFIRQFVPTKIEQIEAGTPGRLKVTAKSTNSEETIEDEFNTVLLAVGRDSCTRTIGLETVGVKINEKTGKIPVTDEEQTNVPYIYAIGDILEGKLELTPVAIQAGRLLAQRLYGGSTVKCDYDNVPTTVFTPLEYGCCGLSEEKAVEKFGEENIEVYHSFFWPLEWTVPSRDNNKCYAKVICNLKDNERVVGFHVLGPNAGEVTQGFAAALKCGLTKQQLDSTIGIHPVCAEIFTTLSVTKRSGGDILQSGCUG
#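 Rat TrxR1 (90 nM in the dispensed reagent) was pre-reduced with 400 uM NADPH for 5 min at room temperature, then incubated with compound for 15 min. After 400 uM selenite was added, NADPH fluorescence (Ex 340/Em 450 nm) was followed for 8 min.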
# TrxR1 substrate = is turned over as a substrate by rat TrxR1; AID 588456; purified TrxR1 substrate turnover, NADPH consumption readout; Potency, µM (highest dose often 114 µM), without a hit: at the top dose activity change, negative = substrate turnover; actives 0.01% (n = 390,000); O89049; also: potency is read from the fitted curve at half-maximal effect; % is scaled to controls: 0 for no effect and ±100 for the full control effect; nearly all actives have a fitted effect of over 50% in size
#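 Rat TrxR1, dispensed at 90 nM, was prereduced with 400 uM NADPH (final) for 5 min at ~22 deg C, then incubated with compound 15 min before 400 uM selenite. A first-read NADPH fluorescence drop versus no-compound background flagged substrates.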
# PKM2 act = PKM2 (human) enzyme activation | purified PKM2, Kinase-Glo ATP luminescence, activation; response scale: 0% is enzyme alone, no compound | Potency, µM (series often up to 57.5 µM), for inactives: at the top dose activation, actives largely listed as activators | actives 0.34% (n = 260,000) | AID 1631; also: potency is read from the fitted curve at half-maximal effect; % is scaled to controls: 0 for no effect and ±100 for the full control effect; nearly all actives have a fitted effect of over 55% in size
#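 Kinase-Glo luminescence reports ATP generated from ADP (0.1 mM) and PEP (0.5 mM) by purified hPK-M2 after 1 h at room temperature, pH 7.2 imidazole buffer; intermediate enzyme activity allows detecting inhibitors and activators.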
# Apoferritin bind = candidate novel general anesthetic via apoferritin binding; AID 485281; apoferritin/1-aminoanthracene competitive binding, fluorescence; Potency, µM (top dose mostly 77.5 µM), for inactives: top-dose activity change, negative = displacement, most hits filed as inhibitors; actives 0.074% (n = 350,000); P02791; also: potency is read from the fitted curve at half-maximal effect; % is scaled to controls: 0 for no effect and ±100 for the full control effect; nearly all actives have a fitted effect of over 20% in size
# Target sequence (P02791 2-175 limits assumed): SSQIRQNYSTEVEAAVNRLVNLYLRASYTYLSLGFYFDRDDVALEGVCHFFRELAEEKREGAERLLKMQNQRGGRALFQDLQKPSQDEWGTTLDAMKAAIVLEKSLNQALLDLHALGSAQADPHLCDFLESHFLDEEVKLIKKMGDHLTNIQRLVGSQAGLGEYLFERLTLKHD
#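 Steps: apoferritin (10 uM) was premixed with half-saturated 1-AMA in PBS, compounds were pin-transferred, plates stood 10 min at room temperature, fluorescence was read at 380/535 nm, and curves were fitted with a Hill equation.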
# GALK inh = inhibitors of human galactokinase | P51570 | Purified GALK, Kinase-Glo residual ATP luminescence | Potency, µM (top dose mostly 57.5 µM), for inactives: top-dose activity change, negative = inhibition, most hits filed as inhibitors | actives 0.007% (n = 270,000); also: potency is read from the fitted curve at half-maximal effect; % is scaled to controls: 0 for no effect and ±100 for the full control effect
#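 5 nM enzyme, 35 uM ATP, 100 uM galactose, 20 mM HEPES pH8.0, 5 mM MgCl2; 1 h RT; residual ATP by Kinase-Glo Plus luminescence, qHTS format.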
# IDH1 R132H inh = inhibitors of human mutant IDH1 R132H. actives 0.093% (n = 390,000). AID 602179. IDH1-R132H enzyme, NADPH consumption, diaphorase/resazurin fluorescence. Potency, µM (doses to about 76.6 µM), without a hit: at the highest dose activity change, negative = inhibition, actives largely listed as inhibitors. O75874; also: potency is read from the fitted curve at half-maximal effect; % is scaled to controls: 0 for no effect and ±100 for the full control effect; nearly all actives have a fitted effect of over 65% in size
#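 IDH1-R132H (0.5 ug/mL dispensed) in pH 7.5 Tris buffer was preincubated 30 min with compound, then given a substrate mix of 0.016 mM NADPH and 2 mM alpha-KG for 80 min at room temperature; remaining NADPH was read by diaphorase/resazurin fluorescence.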
# Resorufin autofl = autofluorescence interference, mutant IDH1 hit counter-screen. shares compounds with IDH1 R132H inh. 750 tested, under 10 active. inhibition of signal, % at 51.2 µM. AID 623980. Resorufin detection reagent fluorescence interference, cell-free;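 also: 0% = wells with normal resorufin and full inhibition = wells lacking resorufin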
# IDH1 WT = inhibits human wild-type IDH1, mutant selectivity check. shares compounds with IDH1 R132H inh. WT IDH1 enzyme, NADPH diaphorase/resazurin fluorescence. Potency, µM (series often up to 115 µM), inactives show at the highest dose activity change, negative = inhibition, usual class: inhibitors. actives 9% (n = 750);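 also: potency is read from the fitted curve at half-maximal effect; 0% = full WT IDH1 enzyme control and full inhibition = no enzyme wells; nearly all actives have a fitted effect of over 55% in size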
# IDH1 R132H conf = confirmation of human mutant IDH1 inhibitors. Potency, µM (top dose mostly 76.6 µM), inactives show at the top dose activity change, negative = inhibition, actives largely listed as inhibitors. actives 83% (n = 750). AID 624002. shares compounds with IDH1 R132H inh. IDH1 R132H enzyme, NADPH diaphorase/resazurin fluorescence; also: potency is read from the fitted curve at half-maximal effect; nearly all actives have a fitted effect of over 50% in size
# The depositor's hits bear a star; ? = inconclusive; · = no result given; [ ] = remark or other dose. Calls follow the shape of the dose curve; as a rule, active = well fitted curve in the direction sought with a large enough effect; inconclusive = small, poorly fitted or top-dose-only effect, or another doubt; inactive = no such curve, though single readings can be large; an effect the other way counts as inactive or inconclusive.
SMILES,TrxR1 inh,TrxR1 substrate,PKM2 act,Apoferritin bind,GALK inh,IDH1 R132H inh,Resorufin autofl,IDH1 WT,IDH1 R132H conf
Cc1c(O)ccc2c1OC(C)(C)CC2,?,5.5%,·,·,·,·,·,·,·
O=C(NC1CCCCC1)C(c1cccs1)N(C(=O)C(F)(F)F)c1ccccc1 (configuration not stated),7.0%,6.8%,-5.7%,-16.7%,-0.4%,?,-12.4,5.4%,20µM*
O=C(c1cccc(Cl)c1)N1c2ncnn2C2(CCCCC2)[C@@H]2CCCC[C@@H]21,14.8%,-1.6%,·,-11.4%,·,4.2%,·,·,·
Cc1ccc2c(c1)N(C(=O)c1ccc(F)cc1)C(C)(C)CC2(C)c1ccccc1 (configuration not stated),14.9%,1.3%,·,-1.6%,·,-8.7%,·,·,·
COc1ccc(N2C(=O)CCSC23C(=O)N(Cc2ccc(F)cc2)c2ccccc23)cc1Cl (configuration not stated),15.5%,-3.9%,·,?,·,?,2.8,0.5%,31.6µM*
CN1CC=C2C(C#N)=C(N)C(C#N)(C#N)C(c3ccsc3)C2C1 (configuration not stated),3.5%[57.1 µM],55.0%,2.4%,73.5%,-0.3%,?,1.4,-13.3%,?
COc1ccc(N(C(=O)c2snc(C(N)=O)c2N)C(C(=O)NC2CCCCC2)c2ccc(C)o2)cc1 (configuration not stated),-16.9%,6.7%,·,-9.2%,-2.3%,?,2.1,2.0%,?
COc1ccc(Nc2c3c(nc4ccc(NC(=O)/C=C/c5cc(OC)c(OC)c(OC)c5)cc24)CCCC3)cc1OC,5.8%,-3.9%,·,-11.0%,·,?,-5.7,7.1%,?
COc1cccc(N(C(=O)c2csnn2)C(C(=O)NC2CCCC2)c2ccccc2)c1 (configuration not stated),12.8%[57.1 µM],4.7%[57.1 µM],·,-1.4%,4.7%,?,3.7,-4.1%,39.8µM*
O=[N+]([O-])c1ccc(S(=O)(=O)c2ccccc2)nc1,?,13.2%[57.1 µM],·,-14.4%,-2.5%,2.1%,·,·,·
COc1ccc(NC(=O)CN(Cc2ccccc2)S(=O)(=O)c2ccc(C)cc2)cc1Cl,16.5%,-6.9%,·,290.4%,·,-6.3%,·,·,·
CCC(=O)N1CCc2cc(Br)cc(S(=O)(=O)CCC(=O)Nc3ccc(Cl)cc3)c21,11.8%,-1.9%[2.29 µM],·,-7.8%,·,7.7%,·,·,·
CS(=O)(=O)n1nc(OC(=O)c2cccs2)cc1N,?,3.0%,0.1%,-4.5%,1.3%,-3.5%,·,·,·
O=C(O)c1ccc(Cl)c(S(=O)(=O)N(Cc2ccccc2)c2ccccc2Cl)c1,5.2%,2.2%,·,-2.0%,-1.4%,29.3µM*,8.1,-3.9%,31.6µM*
O=C(O)c1ccccc1NS(=O)(=O)c1ccc(N/N=C/c2cccc(O)c2O)c([N+](=O)[O-])c1,?,-18.7%,·,·,·,41.4µM*,8.0,?,14.1µM*
Cc1ccc(NC(=O)CCNS(=O)(=O)c2ccc3c(c2)CCCC(=O)N3)cc1,32.8%,9.1%,·,3.6%,·,-8.7%,·,·,·
CCOc1ccc(C2CC(=O)n3nc(-c4ccc(C)cc4)nc3S2)cc1 (configuration not stated),34.1%,4.5%,·,1.7%,·,-17.3%,·,·,·
O=c1cc(N2CCCCC2)c(-c2ccccc2)nn1Cc1c(Cl)cccc1Cl,8.7%[57.1 µM],2.9%[57.1 µM],-3.6%,?,3.0%,20.7µM*,3.8,9.1%,14.1µM*
CN1CC(c2ccccn2)C2(SC(=S)N(Cc3ccccc3)C2=O)C12C(=O)Nc1ccccc12 (configuration not stated),-8.3%,5.2%,0.0%,-16.6%,-3.8%,?,-2.1,-2.4%,20µM*
CCC(=O)N(CCC1(c2ccccc2OC)CCOC(C(C)C)C1)Cc1ccco1 (configuration not stated),11.3%[57.1 µM],-9.2%,0.3%,-10.8%,-3.1%,?,2.6,7.3%,39.8µM*
Cc1nnsc1NC(=O)OCc1ccc(C(C)(C)C)cc1,15.0%,-2.8%,3.8%,-11.5%,-1.1%,?,3.2,2.2%,-2.6%
O=S(=O)(c1ccc(NC(=S)NN=Cc2ccccc2O)cc1)N1CCCCC1,-17.8%[11.4 µM],-5.1%[11.4 µM],·,·,·,46.5µM*,6.4,4.4%,22.4µM*
COc1ccc(Cl)c2sc(N(CCN(C)C)C(=O)CCS(=O)(=O)c3ccc(C)cc3)nc12,?,0.2%[57.1 µM],·,·,·,-3.8%,·,·,·
O=S(=O)(c1ccc(NC(=S)N/N=C/c2ccc(O)c(O)c2)cc1)N1CCOCC1,-15.3%,-14.7%,-6.1%,7.9%,0.1%,2.5%,·,·,·
Cc1nn(CCc2nn[nH]n2)c2nc(-c3ccc(C4CCCCC4)cc3)cc(C(F)(F)F)c12,22.3%[57.1 µM],88.7%,1.7%,-16.6%,-20.8%,52.1µM*,-14.0,50.1µM*,39.8µM*
Cc1c(O)c2c(c(C(=O)/C=C/c3ccccc3)c1O)OC(C)(C)C=C2,?,-5.1%,·,·,·,·,·,·,·
c1ccc(N(c2ccccc2)c2nc(N3CCCC3)nc(-n3ccnc3)n2)cc1,30.9%,13.8%,-1.2%,-13.3%,-0.2%,9.27µM*,-1.7,-0.9%,6.31µM*
COc1ccc(N2C(=O)CCSC23C(=O)N(Cc2ccc(F)cc2)c2ccccc23)cc1 (configuration not stated),8.2%,-6.7%,·,-8.0%,·,31.6µM*,-2.0,-19.0%,35.5µM*

# Screening data: PubChem, National Center for Advancing Translational Sciences (NCATS)
